Sampled rows, rich in hits. Any-hit rate of the full collection: about 4.8%.
DAX1 inh-1: inhibits human nuclear receptor DAX1; P51843; HEK293 Gal4-DAX1 luciferase reporter, luminescence; inhibition, % at 6.75 µM; actives 0.99% (n = 340,000); AID 504766;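 active = inhibition above the mean over all tested compounds plus 3 SD, cut at about 4.2% in these data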;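 note: 0% = DAX1-transfected cells with DMSO and 100% = empty-vector control cells with DMSO; inhibition shows as a rise in luminescence from relieved DAX1 repression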
Target sequence (P51843 207-470 limits assumed): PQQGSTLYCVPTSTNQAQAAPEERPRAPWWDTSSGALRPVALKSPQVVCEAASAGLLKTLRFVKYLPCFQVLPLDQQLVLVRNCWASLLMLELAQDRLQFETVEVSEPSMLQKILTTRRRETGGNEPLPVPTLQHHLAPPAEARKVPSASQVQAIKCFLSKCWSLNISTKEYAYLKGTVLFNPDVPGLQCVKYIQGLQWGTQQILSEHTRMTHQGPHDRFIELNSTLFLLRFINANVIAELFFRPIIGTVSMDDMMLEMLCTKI
DAX1 inh-2: blocks DAX1 repression of SF-1 activated StAR promoter | AID 652010 | actives 1.1% (n = 370,000) | inhibition, % at 6.8 µM | HEK293T StAR-luciferase reporter, SF-1/DAX-1 repression relief;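 active = inhibition above the mean over all tested compounds plus 3 SD, cut at about 3.6% in these data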;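 note: 0% = DAX-1 cells with DMSO and 100% = cells lacking DAX-1 with DMSO; higher inhibition means more luminescence from relief of DAX-1 repression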
SMARCA2 act: SMARCA2 function activation, primary screen; MG213 cells, MMTV-luciferase reporter, dexamethasone, overnight; activation, % at 9.1 µM; actives 1% (n = 370,000); AID 652017; in the data active = activation above about 7.8%;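 note: 0% = vehicle wells and 100% = reference activator wells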
hcDAF-12 act: activators of H. contortus DAF-12 nuclear receptor; HEK293 hcDAF-12 lit1-tk-luc reporter, luminescence; 0% DMSO, 100% Δ7-dafachronic acid; AID 652067; activation, % at 6.8 µM; actives 1.4% (n = 370,000);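 active = activation above the mean of all tested compounds plus 3 SD, cut at about 5.5% in these data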;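 note: 100% = response to 3 µM Δ7-dafachronic acid high control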
hgDAF12 agonist: activates the H. glycines DAF-12 receptor ligand-binding domain. HEK293 GAL4-hgDAF12 UAS-luciferase reporter, agonist luminescence; normalized to butyrate control. activation, % at 6.8 µM. actives 1.8% (n = 370,000). AID 687014;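 active = activation above a cutoff set at the mean of all screened compounds plus 3 SD, cut at about 10% in these data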;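 note: 0% = DMSO wells and 100% = sodium butyrate wells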
ssDAF12 agonist: activates DAF-12 receptor from parasite S. stercoralis | HEK293 ssDAF-12/GRIP1 lit1-tk-luc reporter, luminescence; % of 3 µM dafachronic acid response | activation, % at 6.8 µM | actives 1% (n = 370,000);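 active = activation above the mean over all tested compounds plus 3 SD, cut at about 0.9% in these data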;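 note: 0% = DMSO-only wells and 100% = 3 µM delta7-dafachronic acid wells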
DAX1 inh confirm: NR0B1 (human) inhibition, confirmation | actives 87% (n = 2,400) | shares compounds with DAX1 inh-2 | HEK293T StAR-promoter luciferase reporter, SF-1/DAX-1 repression | inhibition, % at 6.8 µM;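 active = inhibition above the average of every tested compound plus 3 SD, cut at about 3.8% in these data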;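 note: 0% = DAX-1 cells with DMSO and 100% = no DAX-1 control cells with DMSO; active compounds raise luminescence by relieving repression of the StAR reporter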
Target sequence (P51843 whole entry, looked up): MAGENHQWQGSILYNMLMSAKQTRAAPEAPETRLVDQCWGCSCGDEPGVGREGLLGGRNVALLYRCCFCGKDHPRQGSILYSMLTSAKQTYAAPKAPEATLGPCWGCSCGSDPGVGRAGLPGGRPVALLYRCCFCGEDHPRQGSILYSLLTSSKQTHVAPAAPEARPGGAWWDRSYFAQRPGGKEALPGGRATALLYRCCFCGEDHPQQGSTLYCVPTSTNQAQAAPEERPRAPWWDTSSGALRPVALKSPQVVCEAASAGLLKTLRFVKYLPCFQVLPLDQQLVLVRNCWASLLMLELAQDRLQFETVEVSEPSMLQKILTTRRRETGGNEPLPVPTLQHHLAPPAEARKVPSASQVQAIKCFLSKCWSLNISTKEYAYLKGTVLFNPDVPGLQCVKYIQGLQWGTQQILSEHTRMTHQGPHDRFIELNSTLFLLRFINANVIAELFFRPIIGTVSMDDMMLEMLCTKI
SF1 AF2mut Luc: nonselective inhibitor or artifact in SF-1 mutant DAX1 counter-screen | shares compounds with DAX1 inh-2 | HEK293 StAR-luciferase, SF-1 AF2 mutant, luminescence | inhibition, % at 6.8 µM | actives 78% (n = 2,400) | AID 652136;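 active = inhibition above the mean of all tested compounds plus 3 SD, cut at about 3% in these data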;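 note: 0% = DAX-1 transfected cells with DMSO and 100% = cells without DAX-1 with DMSO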
SMARCA2 conf: confirmation of SMARCA2 (BRM) function activators; shares compounds with SMARCA2 act; MG213 cells, MMTV-luciferase with dexamethasone, luminescence, overnight; MG213 cells expressing E1A, Rb sequestered; DMSO wells 0%, reference activator 100%; activation, % at 9.1 µM; actives 30% (n = 3,500); AID 652260;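 active = activation above its plate's cutoff, the mean activation of tested wells plus 3 SD, cut at about 7.9% in these data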
GAL4-VP16 Luc: activates GAL4-VP16 luciferase, flagging SMARCA2 activator hits; activation, % at 9.1 µM; actives 41% (n = 3,500); HEK293 GAL4-VP16 pG5luc reporter, luciferase luminescence; scaled: DMSO wells 0%, SAHA wells 100%; shares compounds with SMARCA2 act;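 active = activation above the solvent-only control well mean plus 3 SD, averaged across control plates, cut at about 5.2% in these data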
Numbers without * were called inactive.

CCOc1ccc(OCc2cccc(C(=O)N3CCOCC3)c2)cc1 was read as DAX1 inh-1 -5.6, DAX1 inh-2 5.8*, SMARCA2 act 12.2*, hcDAF-12 act 4.8, hgDAF12 agonist 10.2, ssDAF12 agonist 1.4*, DAX1 inh confirm 11.2*, SF1 AF2mut Luc 7.7*, SMARCA2 conf 5.5 and GAL4-VP16 Luc 9.7*.
Screening COc1cc(/C=N/N=C(\N)c2nonc2N)ccc1O returned DAX1 inh-1 2.4, DAX1 inh-2 1.7, SMARCA2 act 2.4, hcDAF-12 act 0.0, hgDAF12 agonist 8.4 and ssDAF12 agonist -0.7.
Screening Cc1[nH]c2ccc(C(=O)N3CCCCC3)cc2c1C returned DAX1 inh-1 2.9, DAX1 inh-2 6.3*, SMARCA2 act 10.8*, hcDAF-12 act 1.6, hgDAF12 agonist 11.3*, ssDAF12 agonist 0.7, DAX1 inh confirm 9.5*, SF1 AF2mut Luc 3.6*, SMARCA2 conf 4.8 and GAL4-VP16 Luc 9.4*.
O=C(NC(Cc1c[nH]c2ccccc12)C(=O)NCCCN1CCOCC1)c1cccs1 (configuration not stated) was read as DAX1 inh-1 0.1, DAX1 inh-2 0.8, SMARCA2 act -0.2, hcDAF-12 act -0.8, hgDAF12 agonist 2.6 and ssDAF12 agonist -1.4.
`O=C(O)C1CC2C3CC(C(=O)O)C(C3)C2C1` (configuration not stated) gave DAX1 inh-1 1.8, DAX1 inh-2 -0.7, SMARCA2 act 1.7, hcDAF-12 act -0.6, hgDAF12 agonist -0.5 and ssDAF12 agonist -1.5.
Screening COc1ccc(NC(=O)CSc2ccc(C)cc2)cc1 returned DAX1 inh-1 0.7, DAX1 inh-2 0.4, SMARCA2 act 1.4, hcDAF-12 act 0.7, hgDAF12 agonist 5.6 and ssDAF12 agonist -0.4.
Cc1cc(C)c2nc(N3CCN(C(=O)c4ccco4)CC3)sc2c1 was read as DAX1 inh-1 1.9, DAX1 inh-2 5.0*, SMARCA2 act 3.9, hcDAF-12 act -0.9, hgDAF12 agonist 5.3, ssDAF12 agonist -0.9, DAX1 inh confirm 4.4* and SF1 AF2mut Luc 2.1.
`COc1ccc(C(=O)NNC(=O)CSc2nc(C(C)C)nc3ccccc23)cc1` gave DAX1 inh-1 0.7, DAX1 inh-2 0.1, SMARCA2 act -0.6, hcDAF-12 act -1.7, hgDAF12 agonist -1.9 and ssDAF12 agonist -1.4.
Screening CCCc1c(-c2cccc(F)c2)ncn1CCc1ccccc1OC returned DAX1 inh-2 -0.6, SMARCA2 act -6.2, hcDAF-12 act -1.0, hgDAF12 agonist -2.6 and ssDAF12 agonist -1.7.
`Cc1ccccc1-c1nn(-c2ccc(F)cc2F)cc1CNCCN(C)C` gave DAX1 inh-1 0.2, DAX1 inh-2 0.8, SMARCA2 act -0.8, hcDAF-12 act -0.8, hgDAF12 agonist 2.0 and ssDAF12 agonist -1.1.
Screening O=C(Nc1ccc(F)c(Cl)c1)N1CCCC1 returned DAX1 inh-1 0.3, DAX1 inh-2 -0.5, SMARCA2 act 2.4, hcDAF-12 act -0.5, hgDAF12 agonist 2.8 and ssDAF12 agonist -1.2.
`Cc1ccc(NC(=O)CSc2nnc(C)c(=O)n2N)cc1` gave DAX1 inh-1 0.3, DAX1 inh-2 -0.3, SMARCA2 act 0.1, hcDAF-12 act -1.3, hgDAF12 agonist -0.5 and ssDAF12 agonist -1.1.
For Cc1nc2ccc(NC(=O)C3=NN(C)C(=O)CC3)cc2s1 the results were DAX1 inh-1 1.2, DAX1 inh-2 7.5*, SMARCA2 act -0.4, hcDAF-12 act 0.8, hgDAF12 agonist 0.1, ssDAF12 agonist -0.8, DAX1 inh confirm 2.0 and SF1 AF2mut Luc 3.4*.
For CC(C)C[C@@H](CN1CCC[C@@H]1CN1C(=S)NC[C@@H]1Cc1ccccc1)N1C[C@H](Cc2ccc(O)cc2)N(CC2CCCCCC2)C1=S the results were DAX1 inh-2 5.0*, SMARCA2 act -6.0, hcDAF-12 act -1.5, hgDAF12 agonist 1.1, ssDAF12 agonist -0.5, DAX1 inh confirm -1.3 and SF1 AF2mut Luc 0.5.
`COc1ccc(Cl)cc1C(=O)NNC(=O)COC(=O)c1cccs1` gave DAX1 inh-1 0.1, DAX1 inh-2 6.4*, SMARCA2 act -2.9, hcDAF-12 act 0.4, hgDAF12 agonist -0.1, ssDAF12 agonist -0.5, DAX1 inh confirm 0.4 and SF1 AF2mut Luc 0.4.
Cc1ccc(OCCCC(=O)NCc2ccco2)cc1 was read as DAX1 inh-1 1.6, DAX1 inh-2 -0.7, SMARCA2 act -2.7, hcDAF-12 act -1.2, hgDAF12 agonist -3.8 and ssDAF12 agonist -1.9.
Screening Cc1ccc2oc(-c3cccc(NC(=S)NC(=O)c4cccs4)c3)nc2c1 returned DAX1 inh-1 1.1, DAX1 inh-2 1.1, SMARCA2 act 6.5, hcDAF-12 act 2.7, hgDAF12 agonist 3.5 and ssDAF12 agonist -0.7.
`O=C(O)c1ccc(N/N=C/c2ccc(-c3ccc(Cl)cc3Cl)o2)cc1` gave DAX1 inh-1 -2.6, DAX1 inh-2 5.1*, SMARCA2 act 0.6, hcDAF-12 act 0.9, hgDAF12 agonist 0.3, ssDAF12 agonist -1.3, DAX1 inh confirm 14.5* and SF1 AF2mut Luc 5.6*.
For O=C(O)c1ccc(N/N=C/c2ccc(-c3cccc(Cl)c3)o2)cc1 the results were DAX1 inh-1 7.2*, DAX1 inh-2 6.2*, SMARCA2 act 6.1, hcDAF-12 act 5.5, hgDAF12 agonist 15.7*, ssDAF12 agonist 1.0*, DAX1 inh confirm 12.8* and SF1 AF2mut Luc 7.6*.
`Cc1ccc(CC(=O)O/N=C(\N)c2ccccn2)cc1` gave DAX1 inh-1 0.7, DAX1 inh-2 5.0*, SMARCA2 act 8.9*, hcDAF-12 act 1.8, hgDAF12 agonist 11.2*, ssDAF12 agonist -0.6, DAX1 inh confirm 4.0*, SF1 AF2mut Luc 3.2*, SMARCA2 conf 9.7* and GAL4-VP16 Luc 8.4*.
CCCn1c(=O)n(C)c(=O)c2c(SCC(=O)NCc3ccco3)nc(C3CC3)nc21 was read as DAX1 inh-1 0.2.

Bioassay records from PubChem.
